“And” between values parts separate entries of the source, which are not always exact repeats. Equal values may be shown once. Inconclusive results are not listed. Entries that show only a call come without a potency. A structure can be active in one record and inactive in another. The source made the active and inactive calls. Unless noted, calls follow the shape of the dose curve; as a rule, active = well fitted curve in the direction sought with a large enough effect in the repeat runs; inconclusive = weak or mixed curves; inactive = no such curve, though single readings can be large; an effect the other way counts as inactive or inconclusive.
How the values were obtained:
[1] = qHTS assay to identify small molecule antagonists of the estrogen related receptor (ERR) signaling pathway from Tox21 library - cell viability counter screen (AID 1224834); also: nearly all actives have a fitted effect of over 30% in size
Procedure, shortened: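 ERR cells, 2,000/well; 6 h settle at 37 C/5% CO2; pin-tool compound transfer in DMSO; 17.5 h at 37 C; CellTiter-Fluor, 30 min; fluorescence intensity.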

[2] = molecular target: Luciferin 4-monooxygenase (Photinus pyralis) (UniProt P08659); assay: qHTS assay to identify small molecule inhibitors of firefly luciferase (AID 1224835); also: nearly all actives have a fitted effect of over 25% in size
Procedure, shortened: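 Inhibition of purified Photinus luciferase is measured by luminescence. Substrate levels (D-luciferin, ATP) sit at their KM values. Each compound is tested in a concentration series.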

[3] = qHTS assay to identify small molecule agonists of the constitutive androstane receptor (CAR) signaling pathway - cell viability counter screen (AID 1224836); also: nearly all actives have a fitted effect of over 45% in size
Procedure, shortened: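 Using CellTiter-Fluor, viability of HepG2 cells harbouring hCAR and CYP2B6-2.2kb was measured following 23 h incubation with a 15-concentration compound series plus PK11195 (0.75 uM final).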

[4] = qHTS assay to identify small molecule antagonists of the constitutive androstane receptor (CAR) signaling pathway - cell viability counter screen (AID 1224837); also: nearly all actives have a fitted effect of over 45% in size
Procedure, shortened: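 Viability was measured with CellTiter-Fluor in a HepG2 line carrying stably transfected hCAR and a CYP2B6-2.2kb construct. Cells were exposed for 23 hr at 37 C to 15 compound concentrations with 50 nM CITCO as agonist.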

[5] = molecular target: Nuclear receptor subfamily 1 group I member 3 (Homo sapiens) (UniProt Q14994); assay: qHTS assay to identify small molecule antagonists of the constitutive androstane receptor (CAR) signaling pathway (AID 1224838);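 also: HepG2 cells stably expressing hCAR with CYP2B6 luciferase reporter stimulated by CITCO; nearly all actives have a fitted effect of over 40% in size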
Procedure, shortened: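 Antagonist mode used CITCO at a final 50 nM to activate CAR in human hepatoma HepG2 cells carrying stable hCAR and a 2.2 kb CYP2B6 promoter-luciferase construct. Compounds were tested at 15 concentrations over 24 h, with luminescence as the end point.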

[6] = qHTS assay to identify small molecule antagonists of the estrogen related receptor signaling pathway with the pleiotropic PPARgamma coactivator (PGC) from Tox21 10K library - cell viability counter screen (AID 1224840; active = well fitted cell-killing curve with a large enough effect in the repeat runs, not every such curve was filed as active; also: nearly all actives have a fitted effect of over 40% in size)
Procedure, shortened: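 Multiplexed viability counter screen in the PGC/ERR cell line: cells treated with DMSO-dissolved compounds for 17.5 hours at 37 C, then viability measured as CellTiter-Fluor fluorescence.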

[7] = molecular target: Thyrotropin receptor (Homo sapiens) (UniProt P16473); assay: qHTS assay to identify small molecule agonists of the thyroid stimulating hormone receptor (TSHR) signaling pathway (AID 1224843; calls by dose curve; also: nearly all actives have a fitted effect of over 45% in size)
Procedure, shortened: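 A cell-based cAMP HTRF format was run in TSHR-transfected HEK293 cells, 800 per well. Treatment: 30 min, room temperature. Detection: 1 h with labelled cAMP and anti-cAMP cryptate. Concentration-response over 15 points, three replicates.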

[8] = qHTS assay to identify small molecule agonists of the hypoxia (HIF-1) signaling pathway - cell viability counter screen (AID 1224844; calls by dose curve; also: nearly all actives have a fitted effect of over 50% in size)
Procedure, shortened: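 Cytotoxicity was measured in parallel with the HRE-driven beta-lactamase readout: after 17 hrs of compound exposure at 37C, HRE-bla ME-180 cells received CellTiter-Glo and luminescence was recorded 30 min later.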

[9] = qHTS assay to identify small molecule agonists of H2AX (AID 1224845; active = well fitted activation curve with a large enough effect in the signal ratio in the repeat runs, not every such curve was filed as active; the % refers to the signal ratio)
Procedure, shortened: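 Phospho-H2AX Ser139 measured by HTRF (ex 320 nm; em 665 and 620 nm) after 24 hr antibody incubation. Compounds, 15 concentrations, 0.76% DMSO, were applied to CHO-K1 cells for 3hr at 37C before lysis.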

[10] = qHTS assay to identify small molecule agonists of the hypoxia (HIF-1) signaling pathway (AID 1224846; active = well fitted activation curve with a large enough effect in the signal ratio in the repeat runs, not every such curve was filed as active; the % refers to the signal ratio)
Procedure, shortened: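 Compounds from the Tox21 10K library, dissolved in DMSO, are tested for induction of a hypoxia response element–controlled beta-lactamase reporter in ME-180 cells. Exposure lasts 17 hrs at 37C after a 5 hr settling period, followed by CCF4-AM FRET substrate.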

[11] = qHTS assay to identify small molecule agonists of H2AX - cell viability counter screen (AID 1224847; calls by dose curve; also: top concentration of the series differs between compounds; nearly all actives have a fitted effect of over 30% in size)
Procedure, shortened: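 Quantitative HTS viability measurement: CHO-K1 wild-type cells in serum (10% FBS) medium, short 3 hr drug exposure at 37C with 0.76% DMSO, CellTiter-Glo luminescent detection.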

[12] = qHTS RealTime-Glo MT Cell Viability Assay in HepG2 cells - 24 hour (AID 1224867); also: nearly all actives have a fitted effect of over 50% in size
Procedure, shortened: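 Compound treatment began 5 h after plating HepG2 cells (600/well) with NanoLuc luciferase and prosubstrate. Plates stayed at 37 C for 40 h; luminescence was captured at six time points, 0 h through 40 h.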

[13] = qHTS RealTime-Glo MT Cell Viability Assay in HEK293 cells - 32 hour (AID 1224868); also: top concentration of the series differs between compounds; nearly all actives have a fitted effect of over 50% in size
Procedure, shortened: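 Quantitative high-throughput screen of the Tox21 10K library in HEK293: cells and RealTime-Glo reagents plated together, compound added at 5 h, luminescence monitored through 40 h at 37 C.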

[14] = A CellTox Green Cytotoxicity Assay to monitor cytotoxicity in HEK293 cells - 0 hour (AID 1224869); also: nearly all actives have a fitted effect of over 50% in size
Procedure, shortened: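 Cells (HEK293, 600/well) and dye reagent are dispensed together. After 5 h at 37 C, 23 nL compound is pinned in. Plates stay at 37 C for 40 h with fluorescence read at 0h, 8h, 16h, 24h, 32h and 40h.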

[15] = molecular target: Nuclear receptor subfamily 1 group I member 3 (Homo sapiens) (UniProt Q14994); assay: qHTS assay to identify small molecule agonists of the constitutive androstane receptor (CAR) signaling pathway (AID 1224839); also: nearly all actives have a fitted effect of over 15% in size; also: potency is read from the fitted curve at half-maximal effect
Procedure, shortened: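 Double-stable HepG2 cells (hCAR, CYP2B6-2.2kb) seeded 4 h before compound addition. Exposure 24 h with 0.75 uM PK11195 final. Luciferase detected by ONE-Glo.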

[16] = qHTS assay to identify small molecule antagonists of the estrogen related receptor signaling pathway with the pleiotropic PPARgamma coactivator (PGC) from Tox21 10K library (AID 1224841; call rule not given here)
Procedure, shortened: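 Steps: plate 2,000 PGC/ERR cells per well; incubate 6 h at 37 C with 5% CO2; transfer compounds from DMSO stocks by pin tool; incubate 18 h at 37 C; add One-Glo; measure luminescence 30 min later.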

[17] = qHTS assay to identify small molecule agonists of the estrogen related receptor signaling pathway with the pleiotropic PPARgamma coactivator (PGC) from Tox21 10K library (AID 1224842); also: nearly all actives have a fitted effect of over 15% in size
Procedure, shortened: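 Luminescence from One-Glo (30 min, room temperature) measured after PGC/ERR cells had 18 h at 37 C with pinned compound (23 nL in DMSO). Cells had been seeded at 2,000 per well and pre-incubated 6 h.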

[18] = qHTS assay to identify small molecule antagonists of the estrogen related receptor (ERR) signaling pathway from Tox21 library (AID 1224848); also: nearly all actives have a fitted effect of over 50% in size
Procedure, shortened: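 ERR cell line, 2,000 cells/well. 6 h settle, then compound (DMSO) added; 18 h at 37 C; ONE-Glo luminescence after 30 min RT.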

[19] = qHTS assay to identify small molecule agonists of the estrogen related receptor (ERR) signaling pathway from Tox21 library (AID 1224849; calls by dose curve; also: nearly all actives have a fitted effect of over 15% in size); settings: ERR reporter cell line, ONE-Glo luciferase, 18 h; at 92.4 µM (top of the series)
Procedure, shortened: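 Cells carrying the ERR reporter were plated and allowed to settle for 6 h, exposed to library compounds for 18 h at 37 C, then lysed with ONE-Glo and luminescence measured.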

Luciferin 4-monooxygenase (Photinus pyralis), sequence (P08659 whole entry, looked up): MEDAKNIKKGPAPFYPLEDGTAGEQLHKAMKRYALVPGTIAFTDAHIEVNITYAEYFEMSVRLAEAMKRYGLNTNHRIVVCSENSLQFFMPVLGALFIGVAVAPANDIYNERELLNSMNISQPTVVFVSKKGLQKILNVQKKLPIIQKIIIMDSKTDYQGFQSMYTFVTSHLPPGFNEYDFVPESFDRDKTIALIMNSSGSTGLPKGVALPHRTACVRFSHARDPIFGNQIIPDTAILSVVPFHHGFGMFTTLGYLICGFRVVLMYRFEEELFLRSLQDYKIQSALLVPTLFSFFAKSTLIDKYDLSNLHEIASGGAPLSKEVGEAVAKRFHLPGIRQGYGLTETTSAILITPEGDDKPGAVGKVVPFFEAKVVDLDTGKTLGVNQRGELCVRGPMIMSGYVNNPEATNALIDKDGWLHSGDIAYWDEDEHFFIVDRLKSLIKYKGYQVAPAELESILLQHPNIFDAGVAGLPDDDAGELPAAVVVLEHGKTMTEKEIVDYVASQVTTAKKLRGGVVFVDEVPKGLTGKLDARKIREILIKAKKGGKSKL
Thyrotropin receptor (Homo sapiens), sequence (P16473 whole entry, looked up): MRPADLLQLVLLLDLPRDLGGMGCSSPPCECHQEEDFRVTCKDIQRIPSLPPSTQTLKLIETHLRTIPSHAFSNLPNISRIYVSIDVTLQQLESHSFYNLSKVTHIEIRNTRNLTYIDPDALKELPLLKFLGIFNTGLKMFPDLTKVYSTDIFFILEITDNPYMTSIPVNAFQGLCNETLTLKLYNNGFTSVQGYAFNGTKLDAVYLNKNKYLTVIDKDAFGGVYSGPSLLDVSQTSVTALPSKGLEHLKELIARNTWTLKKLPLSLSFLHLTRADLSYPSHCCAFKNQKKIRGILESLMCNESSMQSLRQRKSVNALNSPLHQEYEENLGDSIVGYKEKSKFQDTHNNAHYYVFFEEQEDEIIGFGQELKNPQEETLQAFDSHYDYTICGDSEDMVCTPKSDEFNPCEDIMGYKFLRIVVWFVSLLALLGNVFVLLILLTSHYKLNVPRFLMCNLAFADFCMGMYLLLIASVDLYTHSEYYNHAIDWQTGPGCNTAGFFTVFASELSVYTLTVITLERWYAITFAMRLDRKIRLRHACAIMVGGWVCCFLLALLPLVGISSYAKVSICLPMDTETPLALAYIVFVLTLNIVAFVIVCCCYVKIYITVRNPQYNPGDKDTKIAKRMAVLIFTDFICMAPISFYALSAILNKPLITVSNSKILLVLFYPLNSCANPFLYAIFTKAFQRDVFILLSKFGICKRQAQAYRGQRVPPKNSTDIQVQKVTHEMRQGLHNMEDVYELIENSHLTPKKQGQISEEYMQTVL
Nuclear receptor subfamily 1 group I member 3 (Homo sapiens), sequence (Q14994 whole entry, looked up): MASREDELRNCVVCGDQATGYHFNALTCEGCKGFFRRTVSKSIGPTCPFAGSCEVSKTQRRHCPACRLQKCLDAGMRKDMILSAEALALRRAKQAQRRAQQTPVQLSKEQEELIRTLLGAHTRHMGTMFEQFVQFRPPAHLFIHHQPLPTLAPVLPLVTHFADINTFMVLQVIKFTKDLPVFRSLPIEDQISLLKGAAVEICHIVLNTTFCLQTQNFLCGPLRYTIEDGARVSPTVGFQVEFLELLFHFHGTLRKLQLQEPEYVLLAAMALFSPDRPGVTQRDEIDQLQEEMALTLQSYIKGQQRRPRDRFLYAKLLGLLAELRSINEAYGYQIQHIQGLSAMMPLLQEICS

Structure (SMILES) | Potency [1] | Potency [2] | Potency [3] | Potency [4] | Potency [5] | Potency [6] | Potency [7] | Potency [8] | Potency [9] | outcome [10] | Potency [11] | outcome [12] | Potency [13] | Potency [14] | Potency [15] | Potency [16] | Potency [17] | Potency [18] | activity change, positive = activation [19]
CCOP(=S)(OCC)Oc1ccc([N+](=O)[O-])cc1 | inactive | inactive | inactive | inactive | inactive | inactive | inactive | inactive | inactive | inactive | inactive | inactive | inactive | inactive | – | – | – | – | –
OC[C@@H](O)[C@H]1O[C@@H]2O[C@H](C(Cl)(Cl)Cl)O[C@@H]2[C@H]1O | inactive | inactive | inactive | inactive | inactive | inactive | inactive | inactive | inactive | inactive | inactive | inactive | inactive | inactive | inactive | inactive | inactive | inactive | 4.33% (inactive) and 6.3% (inactive)
O=C(O)C(Br)Br | inactive | inactive | inactive | inactive | inactive | inactive | – | inactive | inactive | inactive | inactive | inactive | inactive | inactive | inactive | – | – | – | –
O=[N+]([O-])c1ccc(Cl)c(Cl)c1 | inactive | inactive | inactive | inactive | inactive | inactive | inactive | inactive | inactive | inactive | inactive | inactive | inactive | inactive | inactive | inactive | inactive | inactive | -0.469% (inactive) and -6.92% (inactive)
CSc1nnc(C(C)(C)C)c(=O)n1N | inactive | inactive | inactive | inactive | inactive | inactive | inactive | inactive | inactive | inactive | inactive | inactive | inactive | inactive | inactive | – | – | – | –
Oc1c(Br)cc(Br)cc1Br | inactive | inactive | inactive | inactive | inactive | inactive | inactive | inactive | inactive | inactive | inactive | inactive | inactive | inactive | inactive | – | – | – | –
CN(C)C(=O)Nc1cccc(C(F)(F)F)c1 | inactive | inactive | inactive | inactive | inactive | inactive | inactive | inactive | inactive | inactive | inactive | inactive | inactive | inactive | inactive | – | – | – | –
CNC(=O)O/N=C(\SC)C(=O)N(C)C | inactive | inactive | inactive | inactive | inactive | inactive | inactive | inactive | inactive | inactive | inactive | inactive | inactive | inactive | inactive | inactive | inactive | inactive | –
CCCCC(CC)C(=O)Cl (stereo unspecified) | inactive | inactive | inactive | inactive | inactive | inactive | inactive | inactive | inactive | inactive | inactive | inactive | inactive | inactive | inactive | – | – | – | –
C=CCN=C=S | inactive | inactive | inactive | inactive | inactive | inactive | inactive | inactive | inactive | inactive | inactive | inactive | inactive | inactive | inactive | inactive | inactive | inactive | 10.8% (inactive) and 0.847% (inactive)
Cc1cccc(N)c1C | inactive | inactive | inactive | inactive | inactive | inactive | inactive | inactive | inactive | inactive | inactive | inactive | inactive | inactive | inactive and 61.1 µM (active) | – | – | – | –
C=CC#N | inactive | inactive | inactive | inactive | inactive | inactive | inactive | inactive | inactive | inactive | inactive | inactive | inactive | inactive | inactive | inactive | inactive | inactive | 0.57% (inactive) and 1.17% (inactive)
CC[N+](=O)[O-] | inactive | inactive | inactive | inactive | inactive | inactive | inactive | inactive | inactive | inactive | inactive | inactive | inactive | inactive | inactive | – | – | – | –
COc1nc(NC(C)C)nc(NC(C)C)n1 | inactive | inactive | inactive | inactive | inactive | inactive | inactive | inactive | inactive | inactive | inactive | inactive | inactive | inactive | inactive | inactive | inactive | inactive | 1.12% (inactive) and 6.24% (inactive)
CNC(=O)O/N=C/C(C)(C)S(C)=O (stereo unspecified) | inactive | inactive | inactive | inactive | inactive | inactive | inactive | inactive | inactive | inactive | inactive | inactive | inactive | inactive | inactive | – | – | – | –

Source: PubChem BioAssay (Tox21)
